Records with an inconclusive call do not appear. Entries that show only a call come without a potency. Calls of active or inactive are those of the source. Calls follow the shape of the dose curve; as a rule, active = well fitted cell-killing curve with a large enough effect; inconclusive = small, poorly fitted or top-dose-only effect; inactive = flat fitted curve, though single readings scatter.
Assay: Cell Viability - LYMP2-008 (AID 980);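 also: cells exposed to compound for 24 h at 37 °C; nearly all actives have a fitted effect of over 60% in size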
Conditions: LYMP2-008 lymphoblastoid cell viability, qHTS; series mostly up to 92.2 µM
Source text: NIH Chemical Genomics Center [NCGC]
NIH Molecular Libraries Screening Centers Network [MLSCN]
National Institutes of Environmental Health Sciences [NIEHS]
National Toxicology Program [NTP]
We have developed a 1536-well cell-based assay for quantitative high throughput screening (qHTS) against a number of cell lines to determine in vitro cytotoxicity of small molecules. This particular assay uses a human lymphoblastoid cell line (LYMP2-008) purchased from Coriell Institute for Medical Research.
NCGC Assay Protocol Summary:
The CellTiter-Glo luminescent cell viability assay (Promega) is a homogeneous method to measure the number of viable cells in culture. The end point readout of this assay is based on quantitation of intracellular ATP, an indicator of metabolic activity, using the luciferase reaction. Luciferase catalyzes the oxidation of beetle Luciferin to oxyluciferin and light in the presence of ATP. The luminescent signal is proportional to amount of ATP present.
Using the CellTiter-Glo luminescent cell viability assay, the amount of cellular ATP was measured in the lymphoblastoid cell line with complete culture medium following compound treatment for 24 hours. The assay was performed in opaque white Kalypsys 1536-well plates. In the screen, tetraoctylammonium bromide was used as positive control. Library compounds were measured for their ability to cause acute toxicity in the cell line, as reflected by a decrease in intracellular ATP levels, in a concentration-dependent manner. […] AC50 values were determined from concentration-response data modeled with the standard Hill equation.
qHTS protocol for CellTiter Glo lymphoblastoid cellular assay
[Step] [Parameter] [Value] [Description]
1. Reagent; 5 uL; 2500 lymphoblastoid cells/well
2. Time; 5 hr; 37 C incubation
4. Controls; 23 nL; Tetraoctylammonium bromide 6.4pM to 92 uM
5. Time; 24 hr; 37 C incubation
6. Reagent; 5 uL; CellTiter Glo reagent
7. Time; 30 min; Room Temperature
8. Detection; Luminescence; Viewlux plate reader
Keywords: cell viability, cytotoxicity, lymphoblastoid cell line, luminescence, NTPHTS, NTPHTS_NCGC, NIEHS, DSSTox, MLSMR, MLSCN, NIH Roadmap, qHTS, NCGC
With CCCCN(CCO)CCCC the Potency was “inactive”. For O=CNc1ccccc1, the Potency was “inactive”. With COC(=O)CCCC(=O)OC the Potency was “inactive”. For Cc1ccc(S(=O)(=O)NC2CCCCC2)cc1, the Potency was “inactive”. In the case of O=C1CCC(=O)O1, the Potency is reported as “inactive”. With Cc1cscn1 the Potency was “inactive”. With CCCOCC(C)OCC(C)O (stereo not given) the Potency was “inactive”. With NC(=O)c1ccccc1[N+](=O)[O-] the Potency was “inactive”. For Cc1ccccc1C(N)=O, the Potency was “inactive”. In the case of CC(=O)c1ccccn1, the Potency is reported as “inactive”. With Nc1ccccc1[N+](=O)[O-] the Potency was “inactive”. For C=CCOC(=O)CCCCCCCC, the Potency was “inactive”. With Cc1ccc(C)c(O)c1 the Potency was “inactive”. With Nc1ccccc1S(=O)(=O)O the Potency was “inactive”. With COc1ccc(N)c(OC)c1 the Potency was “inactive”. For CCCCC(CC)COCC1CO1 (stereo not given), the Potency was “inactive”. In the case of CCc1ccccc1O, the Potency is reported as “inactive”. With Oc1c(Cl)ccc(Cl)c1Cl the Potency was “inactive”. In the case of NC(N)=S, the Potency is reported as “inactive”. In the case of CCC(C)=O, the Potency is reported as “inactive”. For O=C(O)c1ccccc1C(=O)O, the Potency was “inactive”. With Cc1ccccc1Br the Potency was “inactive”. With CCCCOCCOCCSC#N the Potency was “inactive”. With CCCCCCCCN the Potency was “inactive”. With NC(=O)CCCCC(N)=O the Potency was “inactive”. With C(=C/c1ccccc1)/c1ccccc1 the Potency was “inactive”. For Nc1c(Cl)cc(Cl)cc1Cl, the Potency was “inactive”. In the case of Cc1cccc(Br)c1, the Potency is reported as “inactive”. In the case of O=[N+]([O-])c1cccc(Cl)c1, the Potency is reported as “inactive”. In the case of CCOc1ccccc1N, the Potency is reported as “inactive”. With C=Cc1ccccn1 the Potency was “inactive”. In the case of C=C(C)C(=O)OC, the Potency is reported as “inactive”. For O=C(O)CNC(=O)c1ccc([N+](=O)[O-])cc1, the Potency was “inactive”. With O=C(O)c1ccccc1[N+](=O)[O-] the Potency was “inactive”. With CCCCC(CC)CNCC(CC)CCCC (stereo not given) the Potency was “inactive”. In the case of CCN(CC)c1cccc(O)c1, the Potency is reported as “inactive”. For O=C(O)CNC(=O)c1ccc(CO)o1, the Potency was “inactive”. In the case of NCCCCCCN, the Potency is reported as “inactive”. In the case of CC1CCCO1 (stereo not given), the Potency is reported as “inactive”. In the case of O=C1CCCCC1, the Potency is reported as “inactive”.

Source: PubChem BioAssay (NCATS)
